The values that follow come from PubChem BioAssay AID890 (National Center for Advancing Translational Sciences (NCATS), 2007).

The source made the active and inactive calls. A call without a number means that no potency is given here. Calls follow the shape of the dose curve; as a rule, active = well fitted activation curve with a large enough effect; inactive = flat fitted curve, though single readings scatter.

The nature of the test: Confirmation Concentration-Response Assay for Epigenetic Modulators. Conditions: murine C127i cells, silenced GFP reporter derepression, imaging; series mostly up to 46 µM. The essentials:
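Read-out is the number of GFP-positive cells, counted by laser-scanning cytometry as 20 to 120 um fluorescent objects following washing. Compounds were incubated 30 hours at 37 C with c127i murine cells harbouring a silenced CMV-GFP locus.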

`c1cnn(-c2nc(N3CCOCC3)nc(N3CCOCC3)n2)c1`: the Potency entry is “inactive”.
The same measure for `CCN(CC)c1ccc2cc(-c3nc4ccccc4[nH]3)c(=O)oc2c1`: 0.56 µM (active); for `Cc1ccc2ccc(C(Nc3cccc(Cl)c3)c3ccccn3)c(O)c2n1` (centres undefined): “inactive”; for `CN1CCN(Cc2cc(Cl)c3cccnc3c2O)CC1`: 6.08 µM (active).
